Results reported in PubChem BioAssay.

test system: Human papillomavirus type 1a protein E7 (residues 44-93); test: HPV1a E7 fragment binders on microarrays, primary screen, biochemical, small-molecule microarray, residues 44-93, 635 nm fluorescence (AID 1108); details: small-molecule microarray binding, fluorescence 635 nm; higher = more signal;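 also: E7 fragment applied at 1 µg/mL in TBST for 1 h at 4 C; score combines spot fluorescence with its signal to noise ratio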

Compound	composite z-score
CCCCC(CC)C(O)C1C=CC2C(=O)NC(=O)C2N1Nc1ccccn1 (stereo unspecified)	1.46
CC(C)C[C@@H]1NC(=O)[C@@H]2C[C@H](C(=O)NCCCC[N+](C)(C)C)[C@H](c3cccc(OCCO)c3)N2C1=O	-0.832
COCCOC(=O)N1C(=O)[C@@]2(c3ccccc31)[C@H](c1ccccc1OCCO)N1[C@H](c3ccccc3)[C@H](c3ccccc3)OC(=O)[C@H]1[C@@H]2C(=O)N1CCc2cc(OC)c(OC)cc2C1	0.825
CN1C(=O)C2C=CC(C(O)COCc3ccccc3)N(Nc3ccccc3)C2C1=O (stereo unspecified)	0.372
[N-]=[N+]=NCc1ccccc1[C@H]1OC(c2ccc(OCCCO)cc2)=N[C@@]1(Cc1ccccc1N=[N+]=[N-])C(=O)NCCN1CCOCC1	1.05
C[N+](C)(C)CCCCNC(=O)[C@H]1C[C@H]2C(=O)NCC(=O)N2[C@H]1c1ccc(O)cc1	0.0571
Cc1ccc(F)cc1S(=O)(=O)N[C@@H]1CCN(C(=O)c2ccc(OC(C)C)cc2)C1	0.801
COCCOC(=O)N1C(=O)[C@@]2(c3ccccc31)[C@H](c1ccc(OCCO)cc1)N1[C@H](c3ccccc3)[C@H](c3ccccc3)OC(=O)[C@H]1[C@@H]2C(=O)NC[C@H](O)c1ccccc1	1.44
CCCCC=C[C@@H](NC(=O)CCc1ccccc1)c1ccccc1	1.38
COc1ccc([Si](C)(C)[C@@H]2[C@@H](CCO)O[C@]3(C(=O)N(Cc4ccc(N5C(=O)c6ccccc6Oc6ccccc65)cc4)c4ccccc43)[C@H]2C)cc1	-0.0261
CC[C@@H]1[C@@H]2C3C(=O)N(CC)C(=O)C3CC(=O)[C@@H]2[C@H](c2ccc(C)cc2)N1S(=O)(=O)c1ccc(C)cc1 (stereo partly specified)	1.42
